Data on 40 compounds can be found in PubChem BioAssay (NCI).

Compounds without any hit were thinned out: in the full panel of roughly 83,000, 20% have a hit.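 Plates (96-well) were seeded with cells, treated with compound at one concentration, and incubated for 48 hours before percent growth was determined.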 Unmarked numbers belong to inactive results. Active and inactive are the calls of the source.

The assay deals with TK-10 renal. The experiment in a line: NCI-60 one-dose screen, 48 h (100 = growth as untreated, 0 = no growth, -100 = all killed). The settings on record: 10 µM unless noted. Here is the method:
Growth inhibition of the TK-10 human tumor cell line is measured as a screen for anti-cancer activity. Cells are grown in 96 well plates and exposed to the test compound for 48 hours. Compounds are tested at a single concentration, which is 10^-5 M for most compounds. The reported endpoint is percent growth (GI% or GIPRCNT), where numbers from 0 - 100% represent growth inhibition, and numbers from -100% - 0 represent cell death. For example, a value of 40 represents 60% growth inhibition. A value of 0 means no net growth occurred over the course of the experiment. A value of -40 indicates 40% of cells at the beginning of the experiment died by the end of the experiment. A value of -100 means all cells are dead at the end of the experiment.
NCI-60 Human Tumor Cell Lines Screen was performed using the standard one-dose NCI protocol, which is described in more detail at https://dtp.cancer.gov/discovery_development/nci-60/default.htm.
Compounds with GIPRCNT values below 10 were considered active. Activity score was based on GIPRCNT using the following formula: […]
Score is 0 for GIPRCNT values of 100 or above, 50 for GIPRCNT values of 0, and 100 for GIPRCNT values of -100.
As to `COc1cc(/C=N/n2cnc3oc(-c4ccccc4)cc3c2=N)cc(CN2CCOCC2)c1O`, the growth is 102%.

As for `Cc1cc(C(=O)Nc2ccc(SC#N)cc2)c(C)o1`, the growth is 101%.

With `CN1C(=O)/C(=C/C=C/c2ccco2)SC1=S`, the growth was 113%.

For the compound `COc1ccc(C(=O)n2cc(C=O)c3ccccc32)cc1`, the growth is 123%.

Regarding `C=CCn1c(SCC(=O)Nc2cccc(C(=O)/C=C/c3ccccc3Cl)c2)nc2ccccc2c1=O`, the growth was 110%.

`IP(CCCSc1n(Cc2ccc3ccccc3c2)c(-c2ccccc2)c(-c2ccccc2)[n+]1Cc1ccc2ccccc2c1)(c1ccccc1)(c1ccccc1)c1ccccc1`: the growth was 66.9%.

In the case of `O=C1Nc2ccc(Br)cc2/C1=N\c1nnc(-c2ccc(Cl)cc2)o1`, the growth is 187%.

For `CCOC(=O)c1c(NC(=O)c2ccc(F)cc2F)sc2c1CCC(=O)C2`, the growth is 124%.

With `C=CCn1c(SCC(=O)Nc2cccc(C(=O)/C=C/c3ccc(Br)cc3)c2)nc2ccccc2c1=O`, the growth was 102%.

In the case of `CCCC(=O)NC(c1cccnc1)c1cc(C(C)=O)c2cccnc2c1O` (stereo not given), the growth is 39.1%.

On to `COc1ccc(-c2nnc(SCc3ccc(O)c4ncccc34)n2-c2ccccc2)cc1`, for which the growth is 38.4%.

In the case of `CC1CCN(S(=O)(=O)c2ncsc2-c2ccccc2)CC1`, the growth is 127%.

For the compound `N=c1c2cc(-c3ccccc3)oc2ncn1/N=C/c1ccccc1`, the growth is 80.3%.

As to `Cc1ccc(Nc2ncnc3c2c(C)nn3-c2ccc([N+](=O)[O-])cc2)cc1`, the growth was 97.9%.

For `CSc1ccc(/C(=N/N=C(N)N)c2ccccc2)cc1`, the growth was 63.9%.

Regarding `Cc1occc1-c1nc2s/c(=C\c3cn(-c4ccccc4)nc3-c3ccccc3)c(=O)n2n1`, the growth is 106%.

For the compound `CC1(C)CC[C@]2(C(=O)N3CCCNCC3)CC[C@]3(C)C(=CC[C@@H]4[C@@]5(C)CCC(=O)C(C)(C)[C@@H]5CC[C@]43C)[C@H]2C1`, the growth is 97.1%.

On to `CCN1C(=O)N(CC)C2SC(N/N=C/c3ccccc3)=NC21` (stereo not given), for which the growth was 81.3%.

On to `O=C(CCCCCCN1CC(=O)N2[C@@H](c3ccc(Cl)c(F)c3)c3[nH]c4ccccc4c3C[C@H]2C1=O)NO`, for which the growth was 107%.

Turning to `CCOC(=O)C1=C(C)Nc2nc3ccccc3n2C1c1ccccc1` (stereo not given), the growth was 114%.

For the compound `COCCOc1ccc(-c2csc(NC(C)=O)n2)cc1NS(=O)(=O)c1cccc2c(N(C)C)cccc12`, the growth was -21.2% (active).

Take `C#C[C@]1(O)CC[C@H]2[C@@H]3CC=C4c5sc(Nc6cccc(C)n6)nc5CC[C@]4(C)[C@H]3CC[C@@]21C`: the growth is 77.2%.

As for `CN1CCN(c2ccc(C(=O)/C=C/c3ccc(Cl)c(C(F)(F)F)c3)cc2)CC1`, the growth was 102%.

Regarding `COc1ccc(-c2ccc3c4c(cccc24)C(=O)N(N2C(=O)c4cccc5cccc(c45)C2=O)C3=O)cc1`, the growth was 134%.

Consider `Cc1cc(Cl)cc(NS(=O)(=O)c2ccc(-c3cnc(C4CC4)o3)cc2)c1`, for which the growth is 83.5%.

Take `O=C1CC2(CCOCC2)Oc2ncccc21`: the growth is 60.5%.

On to `CN1CCN(c2ccc(C(=O)Nc3cccc(-c4cn(-c5ccc(S(N)(=O)=O)cc5)nn4)c3)cc2C(F)(F)F)CC1`, for which the growth was 117%.

For the compound `C/C(Cc1ccc(Cl)cc1)=C(/c1ccccc1)c1ccc(OCCN)cc1`, the growth is 100%.

For the compound `O=C(Nc1cc(F)cc2cccnc12)c1cnc(N2CCOCC2)cn1`, the growth is 61.6%.

Regarding `C#CCOc1ccc(/C=N/Nc2nc(-c3cc4cc(Br)cc(Br)c4oc3=O)cs2)cc1`, the growth was 142%.

As for `Oc1ccccc1-c1nnc(SCc2ccc(O)c3ncccc23)o1`, the growth is 43.9%.

For the compound `CCOC(=O)c1ccc(N/C=C/C(=O)c2ccccc2)cc1`, the growth is 89.8%.

As for `CC(=O)Oc1ccc(CCN2C(=O)CSC2=S)cc1`, the growth is 57.9%.

As to `O=C(Nc1cc(Cl)cc(Cl)c1)Nc1ccc2oc(=O)ccc2c1`, the growth is 18.6%.

Regarding `CC(C)c1nn(-c2ccccc2)c(N2CCCCC2)c1/C=N/NC(N)=S`, the growth is 113%.

`O=C(Nc1ccc(F)cc1)c1cc(-c2ccc(F)cc2F)ccc1O`: the growth is 13.1%.

Take `CC(=O)Nc1nc2c(s1)C1=CC[C@H]3[C@@H]4CC[C@H](C(C)=O)[C@@]4(C)CC[C@@H]3[C@@]1(C)CC2`: the growth is 124%.

Regarding `CCCCOc1ccc(S(=O)(=O)N2CCN(c3nccc(N4CCOCC4)n3)CC2)cc1`, the growth was 44.3%.

Regarding `CCNCc1c(-c2cccc(OC(F)(F)F)c2)[nH]c2ccc(N3CCCC3)cc2c1=O`, the growth is 90.5%.

Consider `CS(=O)(=O)c1ccc2c(c1)c1c(n2C(=O)c2ccc(Cl)cc2)CCCC1`, for which the growth was 67.6%.
